Bioassay records: PubChem BioAssay, The Scripps Research Institute Molecular Screening Center
Shown are actives, neighbours in structure and some others; about 3.5% of the full set was active somewhere.
TEAD-YAP block: TEAD-YAP interaction inhibition | AID 1259422 | 640,000 compounds, 1.4% hits | inhibition, % at 9.12 µM | HEK-TIYL cells, TEAD-Gal4/YAP UAS-luciferase luminescence; in the data active means inhibition above about 32%
FBW7 act: human FBW7 E3 ligase activation, primary screen | AlphaScreen FBW7–phospho-cyclin E peptide binding, activator screen | normalized activity (activation), % at 26.1 µM | 650,000 compounds, 0.13% hits | Q969H0; in the data active means normalized activity above about 1.9%;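 further: purified mutant Fbw7 with reduced substrate affinity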
Target sequence (Q969H0 whole entry, looked up): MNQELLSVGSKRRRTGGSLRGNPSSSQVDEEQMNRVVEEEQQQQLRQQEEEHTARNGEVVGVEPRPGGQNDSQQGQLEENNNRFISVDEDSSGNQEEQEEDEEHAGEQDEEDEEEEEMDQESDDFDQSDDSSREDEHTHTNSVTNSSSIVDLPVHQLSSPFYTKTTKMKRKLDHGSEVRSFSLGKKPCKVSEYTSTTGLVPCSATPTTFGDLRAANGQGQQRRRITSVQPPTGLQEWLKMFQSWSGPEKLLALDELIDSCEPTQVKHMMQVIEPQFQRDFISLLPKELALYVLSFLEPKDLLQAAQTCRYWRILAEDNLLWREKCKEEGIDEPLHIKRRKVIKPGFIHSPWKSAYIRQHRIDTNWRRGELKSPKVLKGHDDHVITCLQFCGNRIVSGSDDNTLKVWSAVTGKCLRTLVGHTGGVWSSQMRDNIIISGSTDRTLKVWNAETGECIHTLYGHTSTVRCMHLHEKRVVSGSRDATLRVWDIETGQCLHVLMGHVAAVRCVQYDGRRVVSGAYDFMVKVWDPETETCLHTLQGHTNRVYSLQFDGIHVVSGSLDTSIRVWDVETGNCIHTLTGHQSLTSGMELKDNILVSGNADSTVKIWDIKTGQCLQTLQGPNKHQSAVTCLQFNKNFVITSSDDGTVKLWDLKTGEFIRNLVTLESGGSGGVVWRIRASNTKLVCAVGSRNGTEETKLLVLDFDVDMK
GPR151 activ: activators of human GPR151; Q8TDV0; 650,000 compounds, 1% hits; activation, % at 11.2 µM; PathHunter beta-arrestin GPR151 cells, luminescence; in the data active means activation above about 4.9%
MITF primary: inhibitors of human MITF. 650,000 compounds, 0.91% hits. O75030. inhibition, % at 2.6 µM. AlphaScreen MITF homodimerization, bead proximity signal. AID 1259374; in the data active means inhibition above about 50%
GPR151 confirm: confirmation of human GPR151 activators; shares compounds with GPR151 activ; GPR151 PathHunter beta-arrestin cells, luminescence, 90 min; % of EA-reagent control over plate median; 6,700 tested, under 10 active; activation, % at 11.2 µM;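 active means mean percent activation across replicates above the confirmation screen cutoff of 4.91%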
GPR119 counter: activates human GPR119 in a GPR151 counter-screen. 6,700 compounds, 0.3% hits. activation, % at 11.2 µM. shares compounds with GPR151 activ. GPR119 PathHunter beta-arrestin cells, luminescence, 90 min; 0 = compound-well median, 100 = enzyme-acceptor control;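 active means mean percent activation in the counterscreen above 29.09%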;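 further: counterscreen on off-target GPR119 to flag nonselective hits from the GPR151 activator screen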
A number is an active result; i = inactive; nt = no result given; ! = repeats disagree.

SMILES	TEAD-YAP block	FBW7 act	GPR151 activ	MITF primary	GPR151 confirm	GPR119 counter
COc1ccccc1-c1nnc(SCC(=O)/C(C#N)=C(\C)N)n1N	i	i	i	i	nt	nt
CCCCn1c(=O)c2c(nc3n(-c4ccc(C(=O)OCC)cc4)c(C)cn23)n(C)c1=O	i	i	5.6	i	i	i
Cc1nccn1-c1ccc(NC(=O)C2CCCN(C3CCSCC3)C2)cc1 (centres undefined)	i	i	6.8	i	i	i
O=C(O)/C(=C/c1ccco1)NC(=O)c1ccccc1	i	i	i	i	nt	nt
C/C(=N\NC(=O)c1cc(C(C)C)[nH]n1)c1ccncc1	i	i	i	i	nt	nt
COC(=O)c1cccc(C(=O)N2CCC[C@@H]3CN(C(=O)C(C)C)CC[C@H]32)c1	i	i	7.1	i	i	i
Clc1ccc(Cn2ncc3c(N4CCCC4)ncnc32)cc1	i	i	8.4	i	i	i
O=C1C2C(c3ccc(F)cc3)OC3(C(=O)c4ccccc4C3=O)C2C(=O)N1Cc1ccccc1 (centres undefined)	i	i	5.6	i	i	i
CCC(Sc1nc2ccsc2c(=O)n1CCC(C)C)C(=O)Nc1ccc2c(c1)OCO2 (centres undefined)	i	i	i	i	nt	nt
CCOc1cccc2sc(N(CCN(C)C)C(=O)c3cc(Cl)ccc3[N+](=O)[O-])nc12	i	i	7.1	i	i	i
COc1ccc(Cl)cc1N1CC(C(=O)Nc2c(C)cccc2C)CC1=O (centres undefined)	i	i	8.3	i	i	i
O=c1cc2ncc(-c3[nH]ncc3[N+](=O)[O-])cn2[nH]1	i	i	i	i	nt	nt
CCOC(=O)CSc1ccc2nnc(-c3ccc(Cl)cc3)n2n1	i	i	i	i	nt	nt
CCOc1cc(/C=C\c2[nH]c(=O)[nH]c(=O)c2[N+](=O)[O-])ccc1OCC(=O)OC	i	i	i	i	nt	nt
CCCSc1nc2sc3c(c2c(=O)n1-c1ccccc1)CCCCC3	i	i	i	i	nt	nt
N#Cc1nc(-c2cccc(Cl)c2)oc1N1CCN(C(=O)c2ccc(Cl)cc2)CC1	i	i	i	i	nt	nt
Cc1csc(Nc2ccccc2)[n+]1CC(O)c1ccc([N+](=O)[O-])cc1 (centres undefined)	i	i	6.3	i	i	i
Nc1c(C(=O)O)[nH]c(=O)[nH]c1=O	i	i	5.1	i	i	i
CC(=O)N1CCN(Cc2nc3cc(NC(=O)c4ccc(Cl)cc4)ccc3n2C)CC1	i	i	5.4	i	i	i
CCOc1ccc2nc(Nc3nccc(C)n3)nc(C)c2c1	i	i	9.0	i	i	i
O=C(Nc1ccc(-n2ncc3ccc(-c4nn[nH]n4)cc32)cc1)c1ccccc1	i	i	i	i	nt	nt
COc1ccc(-c2csc(Nc3ccccc3)n2)cc1F	i	i	6.5	i	i	i
CN1CCc2c(sc(NC(=O)c3cc(Cl)cc(Cl)c3)c2C(N)=O)C1	i	i	i	i	nt	nt
COc1ccc(C(=O)OCC(=O)Nc2ncc(C(F)(F)F)cc2Cl)cc1[N+](=O)[O-]	i	i	i	i	nt	nt
CN1CCN(Cc2ccc(-c3ccccc3Cl)o2)CC1CCO (centres undefined)	i	i	14	i	i	i
SMILES	TEAD-YAP block	FBW7 act	GPR151 activ	MITF primary	GPR151 confirm	GPR119 counter
Cc1cnc(C(=O)OCC(=O)c2cc(C)n(CCc3ccc(F)cc3)c2C)cn1	i	i	8.1	i	i	i
O=C(Cc1ccc(F)cc1)Nc1ccc(-n2ncc3ccc(-c4nn[nH]n4)cc32)cc1	i	i	5.0	i	i	i
COc1cccc(CN(CCN(C)C)C(=O)[C@@H](Cc2ccc(-c3cn[nH]c3)cc2)NC(=O)C(C)O)c1 (some centres undefined)	i	i	5.1	i	i	i
CC(C)N(C(=O)COC(=O)[C@H](C)NS(=O)(=O)c1cccc(C(F)(F)F)c1)C(C)C	i	i	i	i	nt	nt
O=S(=O)(c1ccccc1)N1CCN(c2ncnc3c2cnn3-c2ccccc2)CC1	i	i	i	i	nt	nt
COC(=O)COc1ccc2c(=O)c(Oc3ccccc3Cl)coc2c1	i	i	i	i	nt	nt
Cc1cc([N+](=O)[O-])ccc1-c1ccc(C(=O)NC(C)(C)C)o1	i	i	7.7	i	i	i
Cc1cccc(NC(=O)Cn2c(C)nc3sc4c(c3c2=O)CCCC4)c1	i	i	i	i	nt	nt
COc1ccccc1/C=C/C1NC(=O)NC(C)=C1C(=O)OCc1ccccc1 (centres undefined)	i	i	i	i	nt	nt
O=C(N/N=C/c1ccncc1)c1cc2ccccc2cc1O	i	i	5.0	i	i	i
CC(C)OC(=O)CCC/C=C\C[C@@H]1[C@@H](/C=C/[C@@H](O)CCc2ccccc2)[C@H](O)C[C@@H]1O	nt	nt	5.4	i	i	i
CCCCn1c(SCc2cc(=O)n3ccccc3n2)nc2ccsc2c1=O	i	i	i	i	nt	nt
CCCC(=O)Nc1nc2ccccc2s1	i	i	i	i	nt	nt
COc1cc(CN2CCN(CCOCCO)CC2)cc(Br)c1O	i	i	i	i	nt	nt
COc1ccc(NC(=O)COc2cccc(C)c2)c([N+](=O)[O-])c1	i	i	6.9	i	i	i
COc1ccc(C(=O)c2sc3nc(C)cc(C)c3c2N)c(OC)c1	i	i	7.0	i	i	i
CCOc1ccccc1N1CCN(C(=O)Nc2ccc(OC)c(OC)c2)CC1	i	i	7.8	i	i	i
O=C(CCS(=O)(=O)c1ccc(Br)s1)NC1CCCc2ccccc21 (centres undefined)	i	i	i	i	nt	nt
Cc1ccc(C(=O)Nc2ccc(-c3nc4ccccc4o3)cc2)c(Cl)c1	i	i	6.5	i	i	i
O=C(Cn1cnc2c(-c3ccc(F)cc3)csc2c1=O)NCCc1ccccc1	i	i	i	i	nt	nt
COC(=O)[C@H]1CN(C(=O)c2cnn(C(C)C)c2)C[C@@H]1c1ccc(F)cc1	i	i	5.7	i	i	i
Cn1c(SCC(=O)Nc2ccc(Br)cc2)nnc1-c1ccc(N)cc1	i	i	5.3	i	i	i
CC1Cc2ccccc2N1C(=O)Nc1ccc(F)cc1 (centres undefined)	i	i	5.5	i	i	i
C/C(=N\NC(=O)CCc1ccccc1)c1ccc(Br)cc1	i	i	5.9	i	i	i
Cc1cc(C)nc(-n2nc(C)c(C(O)(CC(=O)C(F)(F)F)C(F)(F)F)c2N)n1 (centres undefined)	i	i	11	i	i	i
FC(F)(F)c1ccc(Cn2cnc3c(Nc4ccccc4)nc(Nc4ccccc4)nc32)cc1	i	i	6.2	i	i	i
CCCCN(CC)c1ncnc2scc(-c3ccccc3)c12	i	i	8.0	i	i	i
Cc1ccc(CC(=O)NCc2nc(-c3ccc(Cl)cc3)no2)cc1	i	i	i	i	nt	nt
